Results reported in PubChem BioAssay (NCATS).
Results filed as inconclusive are left out. The source made the active and inactive calls. Calls come from the whole dose curve; as a rule, active = well fitted cell-killing curve with a large enough effect; inconclusive = small, poorly fitted or top-dose-only effect; inactive = no such curve, though single readings can be large or run the other way.

Assay: qHTS of pediatric cancer cell lines to identify multiple opportunities for drug repurposing: Primary screen for Rh41 cells (AID 1347108); note: nearly all actives have a fitted effect of over 70% in size;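 for activity change, negative = cytotoxic: luminescence drop marks cytotoxic hits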
Details: Rh41 rhabdomyosarcoma viability, CellTiter-Glo luminescence, 48 h; series mostly up to 46 µM; activity change, negative = cytotoxic: at the top concentration
Outline: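 Viability was measured as metabolically active cells after 48 hours of treatment, read by CellTiter-Glo luminescence. Compounds were tested at multiple final concentrations, giving concentration-response curves.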
Potency is the fitted concentration of half-maximal effect.

Row | SMILES | activity change, negative = cytotoxic | Potency
1 | C1CN2CCC1CC2 | 31.3% (inactive) | –
2 | C[C@]12CC[C@H](O)CC1=CC[C@@H]1[C@@H]2CC[C@]2(C)C(=O)CC[C@@H]12 | 18.8% (inactive) | –
3 | C=CCOC(Cn1ccnc1)c1ccc(Cl)cc1Cl (centres undefined) | 2.04% (inactive) | –
4 | O=C(N[C@@H]1N=C(c2ccccc2F)c2cccc3c2N(CC3)C1=O)c1cc2ccccc2[nH]1 | -14.3% (inactive) | –
5 | CN(C)C(=O)Oc1cc(OC(=O)N(C)C)cc(C(O)CNC(C)(C)C)c1 (centres undefined) | -8.52% (inactive) | –
6 | CCC(=O)O[C@H]1CC[C@H]2[C@@H]3CCC4=CC(=O)CC[C@]4(C)[C@H]3CC[C@]12C | 18.3% (inactive) | –
7 | CCN(Cc1ccc(Cl)nc1)/C(=C/[N+](=O)[O-])NC | 26.4% (inactive) | –
8 | O=C(O)c1nn(Cc2ccc(Cl)cc2Cl)c2ccccc12 | – | inactive
9 | CCC1(c2ccccc2)CCC(=O)NC1=O (centres undefined) | 24.4% (inactive) | –
10 | C[N+]1(C)[C@@H]2CC[C@H]1CC(OC(=O)C(CO)c1ccccc1)C2 (some centres undefined) | -11.9% (inactive) | –
11 | CC[C@H]1C[C@@H]2C[C@H]3c4[nH]c5ccc(OC)cc5c4CCN(C2)[C@@H]13 | – | 30 µM (active)
12 | CNC(=O)Oc1cccc2ccccc12 | 18.7% (inactive) | –
13 | C#C[C@]1(O)C=C[C@H]2[C@@H]3CCC4=CC(=O)CC[C@@H]4[C@H]3CC[C@@]21CC | 16.4% (inactive) | –
14 | COc1ccc(OC)c(CC(C)N)c1 (centres undefined) | -17.9% [at 92.7 µM] (inactive) | –
15 | CN1C[C@@H](NS(=O)(=O)N(C)C)C[C@@H]2c3cccc4c3c(cn4C)C[C@H]21 | 8.6% (inactive) | –
16 | C[N+]1(CCC(C(N)=O)(c2ccccc2)c2ccccc2)CCCCC1 | 19.1% (inactive) | –
17 | Cc1ncc2n1-c1ccc(Cl)cc1C(c1ccccc1F)=NC2 | 0.725% (inactive) | –

Row | SMILES | activity change, negative = cytotoxic | Potency
18 | c1cc2c(c(N3CCNCC3)c1)OCCO2 | 19% (inactive) | –
19 | O=C1NCN(c2ccccc2)C12CCN(CCCOc1ccc(F)cc1)CC2 | 9.73% (inactive) | –
20 | C[C@@H]1CN(C2CCC(C#N)(c3ccc(F)cc3)CC2)CC[C@]1(C(=O)O)c1ccccc1 (some centres undefined) | 13.7% (inactive) | –
21 | O=C(O)CCCCCCNC1c2ccccc2CCc2ccccc21 | 18.2% (inactive) | –
22 | Cc1nnc2n1-c1sc(CCC(=O)N3CCOCC3)cc1C(c1ccccc1Cl)=NC2 | 5.9% (inactive) | –
23 | CC(C)(C)OC(=O)c1ncn2c1[C@@H]1CCCN1C(=O)c1c(Br)cccc1-2 | 16.2% (inactive) | –
24 | CCOC(=O)C(c1c(O)c2ccccc2oc1=O)c1c(O)c2ccccc2oc1=O | 32.8% (inactive) | –
25 | CN(C)CCc1c[nH]c2cccc(O)c12 | -4.36% [at 92.7 µM] (inactive) | –
26 | CCC1(CC)C(=O)NC(=O)NC1=O | -0.416% (inactive) | –
27 | CC#C[C@]1(O)CC[C@H]2[C@@H]3C[C@H](C)C4=CC(=O)CC[C@]4(C)[C@H]3CC[C@@]21C | 7.13% (inactive) | –
28 | C[C@H]1CNCCc2ccc(Cl)cc21 | 18.6% (inactive) | –
29 | C[C@H]1C(=O)O[C@@H]2CCN3CC=C(COC(=O)[C@](C)(O)[C@]1(C)O)[C@H]23 | 10.8% (inactive) | –
30 | CC(C(O)c1ccccc1)N(C)C/C=C/c1ccccc1 (centres undefined) | 4.01% (inactive) | –
31 | CC(C)NCC(O)c1ccc(N)c(C#N)c1 (centres undefined) | 25.6% (inactive) | –
32 | Nc1ccc(Cl)cc1C(=O)c1ccccc1F | 25.2% (inactive) | –
33 | COc1cc(CC(C)N)cc2c1OCO2 (centres undefined) | -12.8% [at 92.7 µM] (inactive) | –
34 | O=C(CCCN1CCC(n2c(=O)[nH]c3ccccc32)CC1)c1ccc(F)cc1 | -5.23% (inactive) | –
